High-throughput results from PubChem BioAssay.
TCR activator = Activators of T cell receptors: qHTS campaign. primary human leukocytes, anti-CD3, IL-2 HTRF, 48 h. Potency, µM (top dose mostly 9.22 µM), inactives show at the highest dose activation of IL-2 secretion, most hits filed as activators. 330,000 tested, under 10 active. AID 504894, 2011; note: % of control where 0% means no effect
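1) Mix primary human leukocytes, a-CD3 beads and compound. 2) Incubate 48 hr. 3) Add HTRF IL-2 reagents (a-IL-2-K, a-IL-2-d2).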
ClpP mod = qHTS Assay for Activators of ClpP; purified B. subtilis ClpP, FRET peptide cleavage, 20 min; Potency, µM (doses to about 57.5 µM), without a hit: at the highest dose activity change, negative = active; 340,000 compounds, 1.9% hits; active = well fitted falling curve with a large enough effect; inconclusive = small, poorly fitted or top-dose-only effect; inactive = no such curve, though single readings can be large or run the other way; note: potency is the fitted concentration of half-maximal effect; the source files actives as falling curves though it sought activators and does not explain the sign; nearly all actives have a fitted effect of over 65% in size
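Purified B. subtilis ClpP, 10 microg/mL final in Tris/HCl pH8 with KCl, BSA, glycerol and Tween-20, cleaved an Abz/nitrotyrosine-quenched decapeptide. Fluorescence (ex 320, em 430) was read at 0 and 20 min at room temperature. Delta was normalized to 5.8 microM ADEP and DMSO/no-enzyme controls.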
A549 viability = Nrf2 qHTS screen for inhibitors: counterscreen for cytotoxicity. 390,000 compounds, 0.16% hits. Potency, µM (series often up to 46 µM), for inactives: at the top dose activity change, negative = cytotoxicity, usual class: inhibitors. A549 ARE-Fluc cells, CellTiter-Fluor viability, 18-24 h; note: potency is the fitted concentration of half-maximal effect; % is set by controls: 0 for no effect and ±100 for the full control effect
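Cytotoxicity counterscreen: CellTiter-Fluor fluorescence was measured in A549 ARE_Fluc cells after 18-24 h of compound exposure in a concentration series. The subsequent BugLite luminescent read reports ARE-luciferase activity.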
Nrf2 ARE act = qHTS of Nrf2 Activators; AREc32 ARE-luciferase reporter (MCF7-derived line), luminescence, 24 h; Potency, µM (highest dose often 46.1 µM), for the others: at the top dose activation, actives largely listed as activators; 410,000 compounds, 0.31% hits; note: potency is the fitted concentration of half-maximal effect; % of control where 0% means no effect; nearly all actives have a fitted effect of over 65% in size
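Quantitative high-throughput format: AREc32 reporter cells, 1000 per well, received compound by pin transfer and were incubated 24 hr at 37 deg C, 5% CO2, before Steady-Glo luminescence detection.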
Nrf2 inh = Nrf2 qHTS screen for inhibitors | A549 ARE-Fluc reporter, luciferase luminescence, 18-24 h | Potency, µM (doses to about 46 µM), for the others: at the highest dose activity change, negative = inhibition, actives largely listed as inhibitors | 360,000 compounds, 2.1% hits | AID 504444, 2011; note: potency is the fitted concentration of half-maximal effect; % is set by controls: 0 for no effect and ±100 for the full control effect; nearly all actives have a fitted effect of over 60% in size
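Two sequential reads on A549 ARE_Fluc cells exposed to compound for 18-24 h: a CellTiter-Fluor fluorescence read for viability, then a luciferase luminescence read for Nrf2/ARE activity.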
miR-21 reporter = qHTS Assay for Modulators of miRNAs and/orActivators of miR-21. 340,000 tested, under 10 active. Potency, µM (doses to about 38.3 µM), for inactives: at the top dose activity change, positive = activation, hits mostly activators. HeLa miR-21 FLuc reporter, luciferase, 48 h;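 note: % of control where 0% means no effect; miR-21 action dims this reporter so a rising signal means less miR-21 action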
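Luminescence from a firefly luciferase reporter carrying a miR-21 binding site downstream, stably expressed under a CMV promoter in HeLa cells that make miR-21 endogenously, reports miRNA modulation after 48 h compound exposure up to approximately 40uM final.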
An asterisk follows results filed as active; ? = inconclusive; · = no result given; [ ] = dose if it differs, or a comment. Shown are actives, neighbours in structure and some others; about 3.7% of the full set was active somewhere. Unless noted, calls come from the whole dose curve; as a rule, active = well fitted curve in the direction sought with a large enough effect; inconclusive = small, poorly fitted or top-dose-only effect, or another doubt; inactive = no such curve, though single readings can be large; an effect the other way counts as inactive or inconclusive.

SMILES	TCR activator	ClpP mod	A549 viability	Nrf2 ARE act	Nrf2 inh	miR-21 reporter
Cc1ccc(NC(=O)COc2ccc(-c3nn(C)c(=O)c4ccccc34)cc2)c(C)c1	·	-14%	-15%	0%	18µM*	9%
Cc1cc(OCC(=O)OC(C)C)c2c3c(c(=O)oc2c1)CCCC3	0%	35µM*	-4%	0%	13%	4%
Cc1c(Cl)cccc1NC(=O)c1oc2ccc(S(=O)(=O)N3CCC4(CC3)OCCO4)cc2c1C	·	-12%	-10%	0%	·	?
O=C(O)COc1ccc(Cl)cc1Cl	-3%	1%	4%	-1%	11%	·
CCCCCCn1c(N)c(C(=O)NCCN2CCOCC2)c2nc3ccccc3nc21	-8%	25µM*	-20%	-5%	?	26%
Nc1c(C(=O)NCCCc2ccccc2)c2nc3ccccc3nc2n1Cc1cccs1	-16%	?	?	2%	?	2%
COC(=O)C(C)Oc1cc(C)cc2oc(=O)c3c(c12)CCC3 (stereo not given)	-4%	53%	-2%	11%	1%	-8%
COc1ccc2c(c1)[nH]c1c(C)nccc12	3%	?	-7%	0%	23µM*	·
CSC[C@H](NC(=O)COc1cc2c(c3oc(=O)c(C)c(C)c13)CCC(C)(C)O2)C(=O)O	-6%	28µM*	6%	-1%	1%	-3%
CC(C)c1ccc(Cc2cnc(NC(=O)c3ccc4c(c3)CC(c3ccccc3)OC4=O)s2)cc1 (stereo not given)	·	-7%	-7%	-2%	?	12%
COCCOC(=O)c1c(N)n(Cc2ccccc2)c2nc3ccccc3nc12	2%	70%	-9%	0%	-10%	7%
CCCOP(=O)(c1ccc(N(C)C)cc1)C(O)c1ccc(Cl)cc1Cl (stereo not given)	-2%	·	-5%	2%	?	12%
COCCCn1c(N)c(C(=O)NCCC(C)C)c2nc3ccccc3nc21	5%	32µM*	?	0%	16µM*	8%
COc1ccc2c(c1)CCc1c(C(=O)Nc3c(C)nn(Cc4ccccc4C)c3C)noc1-2	·	-6%	-6%	4%	18µM*	23%
Cc1ccc2c(c1)C(c1ccccc1)=NCC(=O)N2C	-73%	1%	-3%	3%	9.2µM*	·
O=C(c1ccco1)N1CCN(C(=O)c2ccc(COc3ccc(Cl)cc3Cl)o2)CC1	5%	-3%	-25%	7%	26µM*	·
O=[N+]([O-])c1ccccc1-c1cc(-c2ccccc2)cc(-c2ccccc2)[n+]1Cc1ccccc1Cl	-5%	1%	?	-2%	21µM*	·
Cc1ccc(-c2nnc(Nc3ccc(OC(F)(F)Cl)cc3)c3ccccc23)cc1S(=O)(=O)NC(C)(C)CO	·	?	-20%	-2%	?	10%
C[N+](C)(C)CC1CCCc2ccccc2C1=O (stereo not given)	-7%	15%	-3%	21%	10%	·
CCCCn1c(N)c(C(=O)OCCOC)c2nc3ccccc3nc21	15%	·	10%	0%	0%	5%
CC(C)(C)c1cc([N+](=O)[O-])cc(C(C)(C)C)c1O	-5%	3%	?	0%	18µM*	28%
Cn1cccc1C(=O)OCC(=O)NCc1cccs1	5%[46.1 µM]	1%	12%	3%	?	·
CCCCn1c(N)c(C(=O)NCc2cccs2)c2nc3ccccc3nc21	5%	25µM*	?	0%	-92%	19%
CCCCCn1c(N)c(C(=O)NCc2cccs2)c2nc3ccccc3nc21	3%	28µM*	-28%	-1%	?	2%
CCCOC(=O)c1c(N)n(Cc2cccs2)c2nc3ccccc3nc12	-1%	?	-16%	-1%	-32%	14%
SMILES	TCR activator	ClpP mod	A549 viability	Nrf2 ARE act	Nrf2 inh	miR-21 reporter
Cc1cc(OCC(=O)NC2CCS(=O)(=O)C2)c2c3c(c(=O)oc2c1)CCC3 (stereo not given)	-6%	3.2µM*	0%	0%	-3%	3%
C[N+](C)(C)CC1CCCC(C[N+](C)(C)C)C1=O (stereo not given)	-7%	1%	-4%	11µM*	0%	·
COC(=O)C(C)Oc1cc(C)cc2oc(=O)c3c(c12)CCCC3 (stereo not given)	2%	25µM*	-13%	3%	-1%	0%
Cc1cccc(NC(=O)CSc2ccc(-c3ccco3)nn2)c1	-10%[46.1 µM]	?	12%	17%	-27%	-8%
Cc1cc(OCC(=O)N[C@@H](Cc2ccccc2)C(=O)O)c2c3c(c(=O)oc2c1)CCCC3	5%	5%	6%	0%	-4%	0%
COc1ccc(NC(=O)c2c(C)nn(Cc3ccccc3Cl)c2Cl)cc1Cl	-3%[46.1 µM]	3%	9%	-1%	-4%	-6%
Cc1cccc(N2C(=O)/C(=C/N3CCN(C(=O)c4ccco4)CC3)C(=O)NC2=S)c1	-4%	16µM*	-8%	-1%	9%	-6%
CCN(CC)C(=O)c1ccc(NC(=O)COc2ccc(-c3nn(C)c(=O)c4ccccc34)cc2)cc1	0%	-8%	-7%	4%	?	14%
Nc1c(C(=O)NCc2ccco2)c2nc3ccccc3nc2n1Cc1ccccc1	-2%[46.1 µM]	4%	?	16%	-6%	24%
O=C(Nc1cccc(C(F)(F)F)c1)C1CCCN1S(=O)(=O)c1cccc2nsnc12 (stereo not given)	·	2%	-10%	4%	?	21%
CCCCNC(=O)c1c(N)n(Cc2ccc3c(c2)OCO3)c2nc3ccccc3nc12	-7%	10µM*	0%	3%	-8%	-3%
Cc1nccc2c1[nH]c1ccc(Br)cc12	5%	-4%	-3%	5%	-7%	·
COCCCNC(=O)c1c(NC(=O)c2ccccc2)n(Cc2ccccc2)c2nc3ccccc3nc12	4%	32µM*	·	1%	5%	·
CCOC(=O)C(C)Oc1cc(C)cc2oc(=O)c3c(c12)CCCC3 (stereo not given)	-1%	16µM*	-4%	3%	-7%	0%
Cc1cccc(Cn2c(SCc3ccc(C(=O)NC4CCCCC4)cc3)nc3cccnc32)c1	·	-1%	-23%	0%	?	29%
Cc1nnc(N2CCC(C(=O)NCc3ccc(N(C)C)cc3)CC2)c2nn(-c3ccccc3)c(C)c12	·	?	0%	0%	15%	0%
COc1ccc(CC(=O)NC(=S)NNC(=O)COc2c(C)cccc2C)cc1	3%[46.1 µM]	1%	1%	0%	?	-20%
